# This is a sample that favours compounds with a hit; in the whole collection about 11% have one here.
# 3T3 cytotox: kills NIH 3T3 cells; NIH 3T3 viability, CellTiter-Glo ATP luminescence, 48-72 h; Potency, µM (titrated, usually from 96.7 µM), for inactives: top-dose activity change, negative = cytotoxicity, usual class: inhibitors; 94,000 tested, 4.3% active; AID 1345082; note: % is set by controls: 0 for no effect and ±100 for the full control effect; nearly all actives have a fitted effect of over 55% in size
#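 Luminescent ATP readout (CellTiter-Glo, 10 min RT) after 48 or 72 hr compound exposure of NIH 3T3 cells seeded at 400 cells/well in 1536-well format; quantitative HTS.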
# hNpr1 antagonist: antagonists of human natriuretic peptide receptor Npr1; P16066; HEK293 hNpr1 GloSensor cGMP, ANP-stimulated luminescence; Potency, µM (series often up to 46.3 µM), for inactives: at the highest dose activity change, negative = inhibition, hits mostly inhibitors; 76,000 tested, 1.6% active; calls by dose curve; note: % is set by controls: 0 for no effect and ±100 for the full control effect; nearly all actives have a fitted effect of over 60% in size
#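 HEK293 cells stably expressing human Npr1 and cGMP GloSensor pGS-40F, loaded 2 h with 2% GloSensor reagent, given compound 30 min at room temperature. Luminescence read before and 20 min after 0.1 nM hNppA.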
# HEK293 tox: cytotoxic compounds in HEK 293 cells; 94,000 tested, 6.6% active; Potency, µM (doses to about 115 µM), inactives show at the top dose activity change, negative = cytotoxicity, usual class: inhibitors; HEK 293 viability, ATP luminescence (CellTiter-Glo), 48-72 h; note: % is set by controls: 0 for no effect and ±100 for the full control effect; nearly all actives have a fitted effect of over 60% in size
#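 HEK 293 seeded at 250 cells/well receive compound via pintool. After 48 or 72 hr at 37 degree Celsius, 5% CO2 and 95% humidity, CellTiter-Glo is dispensed and luminescence read following 10 min at room temperature.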
# FLuc inh-1: Photinus pyralis luciferase inhibition; P08659; purified P. pyralis luciferase, luminescence, biochemical; Potency, µM (highest dose often 115 µM), actives largely listed as inhibitors; 76,000 tested, 2.5% active; note: % is set by controls: 0 for no effect and ±100 for the full control effect; nearly all actives have a fitted effect of over 65% in size
# Target sequence (P08659 whole entry, looked up): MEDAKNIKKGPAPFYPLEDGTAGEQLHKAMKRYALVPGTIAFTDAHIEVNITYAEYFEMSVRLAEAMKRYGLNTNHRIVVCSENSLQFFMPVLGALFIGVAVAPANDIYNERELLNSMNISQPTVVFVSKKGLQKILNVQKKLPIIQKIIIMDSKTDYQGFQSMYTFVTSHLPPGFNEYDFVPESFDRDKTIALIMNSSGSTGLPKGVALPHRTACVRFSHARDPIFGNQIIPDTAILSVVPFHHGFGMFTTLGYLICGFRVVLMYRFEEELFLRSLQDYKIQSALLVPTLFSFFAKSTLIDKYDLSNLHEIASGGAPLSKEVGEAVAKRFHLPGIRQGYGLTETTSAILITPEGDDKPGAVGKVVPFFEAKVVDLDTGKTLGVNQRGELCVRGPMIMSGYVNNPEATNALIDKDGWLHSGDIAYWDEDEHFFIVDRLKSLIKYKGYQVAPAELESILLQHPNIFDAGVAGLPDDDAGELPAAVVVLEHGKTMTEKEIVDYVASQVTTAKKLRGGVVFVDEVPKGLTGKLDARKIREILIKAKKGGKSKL
#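 Purified 10nM P. pyralis luciferase with 10uM D-luciferin and 10uM ATP in 50mM Tris acetate pH 7.5, 10mM Mg acetate, 0.01% Tween-20, 0.05% BSA. qHTS titration; luminescence read by CCD imager.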
# FLuc SDR no ATP: firefly luciferase binding stabilization, ATP absent | 1,300 tested, 7.8% active | AID 1963318 | Purified FLuc-C-HiBiT, Nano-Glo HiBiT luminescence, no ATP | Potency, µM (titrated, usually from 32.7 µM), inactives show at the top dose activation (signal gain), most hits filed as activators | shares compounds with FLuc inh-1; note: nearly all actives have a fitted effect of over 55% in size
# FLuc SDR ATP: firefly luciferase binding stabilization, ATP added | shares compounds with FLuc inh-1 | purified FLuc-C-HiBiT + ATP, HiBiT complementation luminescence | Potency, µM (highest dose often 32.7 µM), for inactives: at the highest dose activation (gain of signal), hits mostly activators | 1,300 tested, 8.7% active;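 note: signal reports ligand binding via conformational change of the enzyme rather than luciferase catalysis; % of control where 0% means no effect; nearly all actives have a fitted effect of over 55% in size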
# FLuc inh-2: inhibitors of firefly luciferase enzymatic activity; shares compounds with FLuc inh-1; purified FLuc-C-HiBiT enzyme, luciferin luminescence; Potency, µM (doses to about 32.7 µM), for the others: top-dose activity change, negative = inhibition, usual class: inhibitors; 1,300 tested, 42% active; AID 1963320; note: % is set by controls: 0 for no effect and ±100 for the full control effect; nearly all actives have a fitted effect of over 70% in size
# Starred values were filed as active, the others as inactive; i = inactive; u = inconclusive; x = not tested or not shown; ! = not confirmed by another sample; [ ] = dose if it differs, or a comment. Unless noted, calls come from the whole dose curve; as a rule, active = well fitted curve in the direction sought with a large enough effect; inconclusive = small, poorly fitted or top-dose-only effect, or another doubt; inactive = no such curve, though single readings can be large; an effect the other way counts as inactive or inconclusive. Potency is the fitted concentration of half-maximal effect.
SMILES,3T3 cytotox,hNpr1 antagonist,HEK293 tox,FLuc inh-1,others
CCCC(=O)NC1CN(c2ccnc3ccnn23)C1,-13.8%[138 µM],x,-0.8%[172 µM],x,
COC[C@@H]1CN(C(=O)c2cnccn2)C[C@H]1c1ccccn1,-3.3%,x,i,x,
COc1ccc(CNC(=O)Cn2cccc2C(=O)c2ccccc2C)cc1,x,x,x,x,FLuc SDR no ATP=13.9%;FLuc SDR ATP=13.0%;FLuc inh-2=-10.9%
Cc1nc2cnccn2c1C(=O)NCC(F)(F)F,-5.2%[138 µM],x,i,x,
COc1ccc(-c2cc(=O)c3cc(OCC(=O)OC(C)C)ccc3o2)cc1,x,x,x,x,FLuc SDR no ATP=u;FLuc SDR ATP=u;FLuc inh-2=3.94µM*
Cn1cc(-c2ccc(Cl)cc2)cc1C(=O)O,u,-4.1%,u,u,FLuc SDR no ATP=10.1%;FLuc SDR ATP=9.6%;FLuc inh-2=-14.8%
CC(C)NC(=O)C1CCN(C(=O)c2ccc(-c3cncnc3)cc2)CC1,u,x,-0.3%[172 µM],x,
COc1ccc(NC(=O)C2CCN(C(=O)c3ncn4c3COC(c3ccccc3)C4)CC2)cc1Cl (stereo not given),1.0%,u,1.2%,1.26µM*,FLuc SDR no ATP=14.8%;FLuc SDR ATP=0.624µM*;FLuc inh-2=0.881µM*
CC(C)Cn1c(CNC(=O)OC(C)(C)C)nc2cccnc21,44.7µM*!,4.8%[70.6 µM],u,i,
COc1ccccc1-n1c(=O)c(C(=O)NC2CCCC2)nc2cccnc21,-17.4%,x,-0.1%,x,
O=C(COC(=O)c1cc(-c2cccs2)nc2ccccc12)c1ccc(Br)cc1,x,x,x,x,FLuc SDR no ATP=14.4%;FLuc SDR ATP=8.2%;FLuc inh-2=-17.9%
CCCCOc1ccc(-c2nc(C3CC(=O)N(c4ccc(OC)cc4)C3)no2)cc1 (stereo not given),-7.3%,5.8%,-0.5%,i,
Fc1cccc(-c2cnc(Nc3ccc(N4CCOCC4)cc3)c3c2CCO3)c1,u,-28.4%[70.6 µM],u,10µM*,FLuc SDR no ATP=16.8%[49.3 µM];FLuc SDR ATP=9.8%[49.3 µM];FLuc inh-2=u
Cc1ccc(NC(=O)Nc2ccc(C)n(CC(=O)NC(C)(C)C)c2=O)cc1,-18.0%,0.0%,u,3.98µM*,FLuc SDR no ATP=u;FLuc SDR ATP=u;FLuc inh-2=3.94µM*
CC1CCCN(C(=O)c2cc3ccc4cccnc4c3[nH]2)C1 (stereo not given),x,x,x,x,FLuc SDR no ATP=3.94µM*;FLuc SDR ATP=2.48µM*;FLuc inh-2=0.556µM*
N#Cc1ccc(C(=O)Nc2ccc([C@@H](O)[C@H]3COCC(=O)N3)cc2)cc1,-12.5%[174 µM],1.8%[70.6 µM],2.6%[172 µM],i,
O=C(Nc1ccccc1)c1nc2c(o1)CCN(Cc1cccnc1)CC2,u,17.8µM*,79.4µM*,0.355µM*,FLuc SDR no ATP=u;FLuc SDR ATP=u;FLuc inh-2=5.7µM*
COc1ccc(C(=O)Nc2cc(C)c(O)c(-c3nc4ccccc4s3)c2)cc1OC,x,x,x,x,FLuc SDR no ATP=21.3%;FLuc SDR ATP=12.5%;FLuc inh-2=u
Cc1nn(-c2ccccc2)c2c1C(C1CC1)N(C1CCN(Cc3ccc(OC(F)(F)F)cc3)CC1)C2=O (stereo not given),-22.0%,x,-2.0%,x,
COC1C(=O)N(c2cccc(F)c2)C12CCN(Cc1ccc(F)cc1F)CC2 (stereo not given),u,-24.1%,u,i,
COc1ccc(C2(C(=O)N3CCCN(S(=O)(=O)c4ccccc4)CCC(=O)NCC3)CC2)cc1,u,-12.6%,-3.0%,i,
Cc1ccccc1-c1cccc(CCOc2cnc3c(ccn3CC(=O)O)c2)c1,-13.7%[138 µM],-0.3%[70.6 µM],u,i,
COc1cccc(Nc2cc3c(cn2)CN(C(C)=O)CCN3)c1,u,-30.4%[70.6 µM],u,1.78µM*,FLuc SDR no ATP=u;FLuc SDR ATP=u;FLuc inh-2=9.04µM*
CC(=O)Nc1cccc(-c2cccc(CCOc3cnc4c(ccn4CC(=O)O)c3)c2)c1,x,x,x,x,FLuc SDR no ATP=u;FLuc SDR ATP=u;FLuc inh-2=16.1µM*
C[C@@H]1C(=O)O[C@H]2[C@H]1CC[C@@]1(C)Cc3sc(NC(=O)c4c(F)cccc4F)nc3[C@@H](C)[C@H]21,-28.8%,u,u,2.24µM*,FLuc SDR no ATP=20.5%;FLuc SDR ATP=19.4%;FLuc inh-2=9.89µM*
Cn1cc(-c2cnc(Nc3ccc(N4CCOCC4)cc3)c3c2CCO3)cn1,u,-17.6%[70.6 µM],u,3.98µM*,FLuc SDR no ATP=u;FLuc SDR ATP=u;FLuc inh-2=14.3µM*
Cc1c(-c2ccccc2F)[nH]c2ccc(CNC(=O)CCc3cc(=O)[nH]o3)cc12,u,-14.9%,-4.2%,2.82µM*,FLuc SDR no ATP=26.8%;FLuc SDR ATP=17.5%;FLuc inh-2=9.89µM*
Fc1ccc(Cc2cn3cc(-c4ccccc4)nc3s2)cc1,x,x,x,x,FLuc SDR no ATP=u;FLuc SDR ATP=u;FLuc inh-2=0.442µM*

# Bioassay records from PubChem.
